The supplement of paper PMC10849652
About 7,900 targets were measured; listed, in parts, are those with a hit and a random draw of the rest. About 0.6% of all pairs of compound and target were hits.

compound: c1cn2cc(-c3ccc4cn[nH]c4c3)nc(Nc3ccc(N4CCOCC4)cc3)c2n1 [entospletinib]; test: log2 fold change, soluble protein after heating vs DMSO (PISA); higher = thermal stabilisation; K562 cells, 10 uM, 30 min; active = over 0.2 and 3.5 SD of the protein, either way, in both replicates (recomputed)
In short: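 Values are thermal stability changes relative to control samples and are taken from duplicates. They are stated as log2 fold changes. Before quantification by TMTpro 16plex LC-MS/MS with equalised channel sums, K562 cells at 2×10^6 cells/mL were treated with 10 μM compound for 30 min, heated in aliquots for 3 min across 48°C-58°C, pooled, extracted in PBS with 0.5% NP-40 at 4°C, and centrifuged at 21,000xg for 90 min to give the soluble supernatant.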

Chain of UniProt Q93008 (Q93008 whole entry, looked up): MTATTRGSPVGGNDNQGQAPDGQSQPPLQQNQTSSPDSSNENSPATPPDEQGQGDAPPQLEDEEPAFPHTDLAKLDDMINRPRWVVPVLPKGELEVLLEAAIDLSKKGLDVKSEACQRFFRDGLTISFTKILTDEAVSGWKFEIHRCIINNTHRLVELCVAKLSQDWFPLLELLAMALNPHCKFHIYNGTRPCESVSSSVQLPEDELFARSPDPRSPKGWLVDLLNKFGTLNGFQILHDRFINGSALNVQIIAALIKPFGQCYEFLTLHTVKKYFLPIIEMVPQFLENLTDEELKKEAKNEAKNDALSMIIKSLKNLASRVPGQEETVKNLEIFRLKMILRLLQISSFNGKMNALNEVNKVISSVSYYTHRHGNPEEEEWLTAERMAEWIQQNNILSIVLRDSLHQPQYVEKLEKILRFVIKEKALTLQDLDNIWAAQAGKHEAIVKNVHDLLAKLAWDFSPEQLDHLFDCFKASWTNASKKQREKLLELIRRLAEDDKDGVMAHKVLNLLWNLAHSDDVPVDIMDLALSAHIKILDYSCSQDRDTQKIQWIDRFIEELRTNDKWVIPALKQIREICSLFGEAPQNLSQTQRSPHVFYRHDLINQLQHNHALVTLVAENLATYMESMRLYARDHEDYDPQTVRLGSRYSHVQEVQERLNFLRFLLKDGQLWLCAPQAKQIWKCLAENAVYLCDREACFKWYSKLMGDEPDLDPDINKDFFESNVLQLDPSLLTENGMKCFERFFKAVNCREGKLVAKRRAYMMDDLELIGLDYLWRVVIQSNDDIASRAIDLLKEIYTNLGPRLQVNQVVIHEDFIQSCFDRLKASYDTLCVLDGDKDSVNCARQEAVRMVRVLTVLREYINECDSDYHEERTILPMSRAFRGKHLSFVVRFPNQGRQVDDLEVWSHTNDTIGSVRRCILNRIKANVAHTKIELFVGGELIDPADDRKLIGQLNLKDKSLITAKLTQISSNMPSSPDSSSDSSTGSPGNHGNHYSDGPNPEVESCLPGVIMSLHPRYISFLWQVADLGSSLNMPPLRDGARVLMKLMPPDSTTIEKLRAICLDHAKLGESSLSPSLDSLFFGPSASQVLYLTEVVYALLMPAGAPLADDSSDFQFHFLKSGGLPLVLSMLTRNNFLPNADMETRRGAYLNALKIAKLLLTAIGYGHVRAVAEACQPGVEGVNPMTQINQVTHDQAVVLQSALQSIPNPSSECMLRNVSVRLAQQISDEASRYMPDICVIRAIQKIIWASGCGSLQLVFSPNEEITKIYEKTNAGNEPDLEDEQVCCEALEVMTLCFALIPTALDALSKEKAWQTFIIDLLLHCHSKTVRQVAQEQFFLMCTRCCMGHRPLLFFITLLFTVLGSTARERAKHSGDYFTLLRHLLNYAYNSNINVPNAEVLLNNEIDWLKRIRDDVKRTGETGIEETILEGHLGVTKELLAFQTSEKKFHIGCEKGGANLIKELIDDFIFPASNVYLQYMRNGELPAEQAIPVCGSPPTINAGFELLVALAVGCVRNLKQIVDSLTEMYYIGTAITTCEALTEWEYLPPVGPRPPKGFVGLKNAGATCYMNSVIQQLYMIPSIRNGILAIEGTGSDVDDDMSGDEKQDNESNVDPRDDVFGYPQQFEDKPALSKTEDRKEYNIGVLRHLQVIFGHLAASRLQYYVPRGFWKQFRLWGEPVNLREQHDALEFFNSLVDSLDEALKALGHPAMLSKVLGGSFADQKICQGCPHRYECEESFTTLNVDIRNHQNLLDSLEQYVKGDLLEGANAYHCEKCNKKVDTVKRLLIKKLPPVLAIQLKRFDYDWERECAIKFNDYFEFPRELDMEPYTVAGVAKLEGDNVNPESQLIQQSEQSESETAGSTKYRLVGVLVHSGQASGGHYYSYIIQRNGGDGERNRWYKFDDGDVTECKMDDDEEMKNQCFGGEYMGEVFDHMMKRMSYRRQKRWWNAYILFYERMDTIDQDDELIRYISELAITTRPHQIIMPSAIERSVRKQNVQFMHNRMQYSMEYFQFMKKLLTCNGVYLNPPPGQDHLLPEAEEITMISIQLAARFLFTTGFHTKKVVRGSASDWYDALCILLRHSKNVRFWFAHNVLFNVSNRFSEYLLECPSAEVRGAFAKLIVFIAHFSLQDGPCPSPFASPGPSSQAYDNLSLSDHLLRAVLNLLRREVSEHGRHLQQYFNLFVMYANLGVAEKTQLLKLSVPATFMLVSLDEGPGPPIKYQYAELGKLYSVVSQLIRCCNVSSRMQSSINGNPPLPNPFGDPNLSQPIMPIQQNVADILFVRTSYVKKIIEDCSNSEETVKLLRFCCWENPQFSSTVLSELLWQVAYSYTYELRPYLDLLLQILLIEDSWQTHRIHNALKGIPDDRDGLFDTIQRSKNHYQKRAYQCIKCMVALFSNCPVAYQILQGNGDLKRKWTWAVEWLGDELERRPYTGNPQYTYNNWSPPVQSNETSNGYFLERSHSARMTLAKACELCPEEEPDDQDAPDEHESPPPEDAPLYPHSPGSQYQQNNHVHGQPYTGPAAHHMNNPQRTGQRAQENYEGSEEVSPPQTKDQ
Chain of UniProt Q9HAD4 (Q9HAD4 whole entry, looked up): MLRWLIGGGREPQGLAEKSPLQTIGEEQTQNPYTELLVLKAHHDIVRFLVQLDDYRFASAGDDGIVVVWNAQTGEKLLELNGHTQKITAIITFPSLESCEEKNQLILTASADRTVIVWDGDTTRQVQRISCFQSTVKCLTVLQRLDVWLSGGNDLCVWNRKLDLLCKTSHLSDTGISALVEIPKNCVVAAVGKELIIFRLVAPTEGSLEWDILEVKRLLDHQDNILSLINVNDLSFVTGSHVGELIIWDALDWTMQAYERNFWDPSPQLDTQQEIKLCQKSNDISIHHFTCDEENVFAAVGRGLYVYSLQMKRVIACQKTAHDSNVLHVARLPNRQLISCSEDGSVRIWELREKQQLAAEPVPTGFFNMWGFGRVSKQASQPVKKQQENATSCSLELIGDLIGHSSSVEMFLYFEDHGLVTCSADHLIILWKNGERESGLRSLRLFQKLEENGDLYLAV
Chain of UniProt Q6PID6 (Q6PID6 whole entry, looked up): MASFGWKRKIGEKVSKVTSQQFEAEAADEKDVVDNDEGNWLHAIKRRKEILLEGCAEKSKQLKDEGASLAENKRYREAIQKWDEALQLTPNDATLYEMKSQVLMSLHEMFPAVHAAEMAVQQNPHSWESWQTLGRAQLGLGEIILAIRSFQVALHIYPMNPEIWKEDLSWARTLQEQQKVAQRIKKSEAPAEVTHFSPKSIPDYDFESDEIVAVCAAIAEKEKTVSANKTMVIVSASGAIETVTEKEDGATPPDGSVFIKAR
Chain of UniProt O95379 (O95379 whole entry, looked up): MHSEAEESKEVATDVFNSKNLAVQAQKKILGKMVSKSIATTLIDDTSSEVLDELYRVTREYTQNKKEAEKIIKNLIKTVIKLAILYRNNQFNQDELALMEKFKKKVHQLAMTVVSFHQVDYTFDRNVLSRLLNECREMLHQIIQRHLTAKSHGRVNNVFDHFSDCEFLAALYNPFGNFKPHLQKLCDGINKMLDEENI
Chain of UniProt Q13263 (Q13263 whole entry, looked up): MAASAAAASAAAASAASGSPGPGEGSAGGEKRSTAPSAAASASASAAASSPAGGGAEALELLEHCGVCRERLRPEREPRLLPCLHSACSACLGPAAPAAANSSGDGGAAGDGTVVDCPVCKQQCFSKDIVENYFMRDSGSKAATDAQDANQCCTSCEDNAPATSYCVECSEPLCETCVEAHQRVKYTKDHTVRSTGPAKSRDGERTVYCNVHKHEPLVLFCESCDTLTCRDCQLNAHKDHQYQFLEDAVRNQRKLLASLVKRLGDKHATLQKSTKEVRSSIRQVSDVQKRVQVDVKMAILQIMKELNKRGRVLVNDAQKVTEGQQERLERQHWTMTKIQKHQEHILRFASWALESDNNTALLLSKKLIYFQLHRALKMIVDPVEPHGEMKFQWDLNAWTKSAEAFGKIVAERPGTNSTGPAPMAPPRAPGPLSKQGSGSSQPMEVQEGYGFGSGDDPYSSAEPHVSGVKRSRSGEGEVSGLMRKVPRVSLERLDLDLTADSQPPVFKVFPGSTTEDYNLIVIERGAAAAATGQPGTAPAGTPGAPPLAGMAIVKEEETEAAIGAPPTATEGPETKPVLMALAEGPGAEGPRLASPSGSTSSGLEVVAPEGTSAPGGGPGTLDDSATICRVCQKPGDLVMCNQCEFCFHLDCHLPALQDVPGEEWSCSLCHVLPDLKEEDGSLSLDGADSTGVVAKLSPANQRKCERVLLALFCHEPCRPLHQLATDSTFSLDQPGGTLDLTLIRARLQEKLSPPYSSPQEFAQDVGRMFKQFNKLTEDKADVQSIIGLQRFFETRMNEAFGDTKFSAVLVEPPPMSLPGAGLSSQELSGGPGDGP
Chain of UniProt Q96AJ9 (Q96AJ9 whole entry, looked up): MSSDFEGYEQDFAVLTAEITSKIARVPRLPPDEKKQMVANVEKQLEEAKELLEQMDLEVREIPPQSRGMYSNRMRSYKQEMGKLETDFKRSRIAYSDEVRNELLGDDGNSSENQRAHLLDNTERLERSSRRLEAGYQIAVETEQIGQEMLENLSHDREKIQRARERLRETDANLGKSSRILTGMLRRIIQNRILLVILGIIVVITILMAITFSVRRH
Chain of UniProt Q9C037 (Q9C037 whole entry, looked up): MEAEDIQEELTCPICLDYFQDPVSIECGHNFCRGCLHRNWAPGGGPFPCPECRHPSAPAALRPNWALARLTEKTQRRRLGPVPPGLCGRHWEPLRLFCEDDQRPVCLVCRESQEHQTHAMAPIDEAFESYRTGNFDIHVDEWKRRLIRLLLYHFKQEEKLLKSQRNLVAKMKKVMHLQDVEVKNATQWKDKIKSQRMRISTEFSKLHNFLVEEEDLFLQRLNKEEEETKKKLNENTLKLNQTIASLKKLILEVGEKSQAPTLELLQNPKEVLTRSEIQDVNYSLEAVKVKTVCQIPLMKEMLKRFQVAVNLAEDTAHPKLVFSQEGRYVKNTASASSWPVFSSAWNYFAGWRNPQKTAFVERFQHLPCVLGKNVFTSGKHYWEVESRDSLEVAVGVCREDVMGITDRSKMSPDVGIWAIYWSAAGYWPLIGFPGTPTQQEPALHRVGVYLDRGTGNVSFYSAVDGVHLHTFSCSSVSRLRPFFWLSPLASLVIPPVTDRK

log2 fold change, inactive:
TRIM28 (UniProt Q13263) -0.025
TRIM4 (UniProt Q9C037) 0.089
TXNIP (UniProt Q9H3M7) -0.146
USP9X (UniProt Q93008) -0.01
USP48 (UniProt Q86UV5) -0.055
TNFAIP8 isoform 4 (UniProt O95379) 0.036
TMEM268 isoform 3 (UniProt Q5VZI3) -0.054
TNFRSF10A (UniProt O00220) 0.011
VTI1A (UniProt Q96AJ9) 0.013
VRK1 (UniProt Q99986) -0.149
VPS35L (UniProt Q7Z3J2) 0.011
TTC33 (UniProt Q6PID6) 0.094
WDR46, A0A0G2JJL1 0.023
TPR (UniProt P12270) 0.067
WDR41 (UniProt Q9HAD4) -0.019
WASHC5 (UniProt Q12768) -0.041
UCHL5 isoform 3 (UniProt Q9Y5K5) -0.025
